Unmarked numbers belong to inactive results. No rule for the calls is given here.

The test system of the assay is Botulinum neurotoxin type F light chain protease (Clostridium botulinum). The experiment in a line: Clostridium botulinum type F light chain protease inhibitors, microsphere substrate cleavage, validation (AID 588459). As to conditions: multiplex microsphere protease substrate cleavage assay, flow cytometry; at 10 µM; stronger effect = higher value. Background: Flow cytometry measures light scatter and fluorescence of single cells or particles in a stream.
In the case of `C[C@@H]1C[C@H]2[C@@H]3CCC4=CC(=O)C=C[C@]4(C)[C@@]3(F)[C@@H](O)C[C@]2(C)[C@@]1(O)C(=O)COP(=O)(O)O`, the inhibition (commonly the change of the read-out against control, counted positive when it falls) is 2.6%.

Regarding `CC1(C)CC(=O)C2=C(C1)c1c(ccc3ccccc13)NC2c1ccco1` (stereo not given), the inhibition is 1.8%.

In the case of `CCN(CC)C(=O)c1sc(NC(=O)c2c(OC)cccc2OC)c(C#N)c1C`, the inhibition is 6%.

`COc1ccc(C(=O)/C=C/c2ccc(OC(=O)c3cc(OC)c(OC)c(OC)c3)cc2)cc1`: the inhibition is 2.9%.

Turning to `O=C(Oc1ccccc1)Oc1ccc2c(c1)oc(=O)c1ccccc12`, the inhibition is -1.6%.

In the case of `COc1ccc(OC)c(NC2=C(Cl)C(=O)N(Cc3ccccc3)C2=O)c1`, the inhibition was 0%.

For `O=C1CC[C@@H](CN(Cc2ccccc2)Cc2cn[nH]c2-c2cc3ccccc3o2)N1`, the inhibition is 3.7%.

In the case of `COc1ccc(C(=O)C2CCCCC2=O)cc1` (stereo not given), the inhibition was 1.5%.

Turning to `CC(=O)N(CCC1(C(C)C)CCOC(C)(C)C1)Cc1ccco1` (stereo not given), the inhibition is -2%.

Turning to `Cc1[nH]nc(-c2ccc(O)cc2O)c1Oc1ccccc1`, the inhibition is 0.6%.

For the compound `CC(C)CN1CCN(Cc2ccc(C#CC(C)(C)O)cc2)CC1CCO` (stereo not given), the inhibition was 3.7%.

Consider `O=C(c1ccc(Cl)cc1)C1CCCN(Cc2ccc(Oc3ncccn3)cc2)C1` (stereo not given), for which the inhibition is 2.2%.

Turning to `CN(C(=O)C(Cl)Cl)c1ccc(OC(=O)c2ccco2)cc1`, the inhibition is 1.7%.

On to `CCOC(=O)Cc1c(C)nc(N)[nH]c1=O`, for which the inhibition is 2.8%.

As to `CCCC(=O)Nc1ccc(OCC(O)CNC(C)C)c(C(C)=O)c1` (stereo not given), the inhibition was 2%.

Source of the values: PubChem BioAssay.
